An excerpt weighted towards active compounds, which were near 1.9% of everything screened.
Autophagy mod: autophagy modulators in MEF cells, primary screen, imaging, high-content, MEF GFP-LC3; MEF GFP-LC3 puncta imaging; test concentration mostly 10 µM; calls only at 10 µM (by protocol); 190,000 compounds, 0.98% hits; AID 463193, 2010;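 active = percentage of spot-positive cells more than 3 SD above its plate mean, without a fluorescence outlier flag or 80% toxicity; inconclusive = no clear call, values can overlap the other calls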;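 note: spot-positive cell cutoff set from DMSO-treated cells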
HMGR II inh: inhibitors of E. faecalis class II HMGR, primary screen, biochemical, Enterococcus faecalis. HMG-CoA reductase (Enterococcus faecalis, mvaE). inhibition, % at 10 µM. 190,000 compounds, 0.41% hits. AID 1066, 2008. purified E. faecalis HMGR, NADPH absorbance 340 nm kinetic;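 active = inhibition above a set limit, the median over all tested compounds plus 3 SD, cut at about 9.5% in these data; inconclusive = no clear call, values can overlap the other calls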;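 note: enzyme runs in reverse so mevalonate oxidation gives rising NADPH absorbance; 0% = complete reaction with DMSO and 100% = background rate lacking mevalonate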
Insulin prom up: insulin promoter activators in MIN6 cells, imaging, high-content screening, mouse beta cells. AID 1625, 2009. MIN6 insulin promoter-GFP reporter; stronger effect = higher value. 190,000 compounds, 0.3% hits. z-score at 5 µM;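 active = z-score above 3 at 5 µM with at least 500 cells counted in the well; inconclusive = wells under 500 cells, flagged as cytotoxic or low count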
INS promoter inh: inhibitors of insulin promoter-driven GFP, primary screen, imaging, TRM-6 cells (human fetal islet line), eGFP reporter, cell count | 130,000 compounds, 0.9% hits | inhibition, % at 2 µM | reporter expression induced with tamoxifen;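 active = inhibition above the mean plus 3 SD, with well images judged a real hit on visual review, cut at about 60% in these data, passing the limit was not always enough; inconclusive = inhibition over the cutoff but images rejected on review; inactive = inhibition not above the cutoff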
* = called active by the depositor.

What do the screens show for `CCN1C(=O)C(CC(=O)N2CCN(C(c3ccccc3)c3ccccc3)CC2)N(CC)C1=O` (configuration not stated)?
Autophagy mod: active; HMGR II inh: -2; Insulin prom up: 0.47; INS promoter inh: 25

How did O=C(NCc1ccc(Cl)cc1)C(=O)Nc1nccs1 do in these assays?
Autophagy mod: inactive; HMGR II inh: -2; INS promoter inh: -8

How did CCCCn1nc(-c2ccccc2)c2nc3ccccc3nc21 do in these assays?
Autophagy mod: active; HMGR II inh: -2; INS promoter inh: 11

What do the screens show for `Cc1c(NC(=O)c2ccccc2F)c(=O)n(-c2ccccc2)n1C`?
Autophagy mod: inactive; HMGR II inh: -7; Insulin prom up: 1.1; INS promoter inh: -12

What do the screens show for `O=C(COc1ccccc1)NCC1CCCO1` (configuration not stated)?
Autophagy mod: inactive; HMGR II inh: 0; INS promoter inh: -23

Results for COc1cc(/C=N/NC(=O)c2ccc(-c3ccccc3)cc2)cc(OC)c1OC ?
Autophagy mod: inactive; HMGR II inh: 13*; Insulin prom up: -0.37; INS promoter inh: -443

Results for O=C(COC(=O)/C=C/c1cccs1)Nc1cccc(S(=O)(=O)N2CCCC2)c1 ?
Autophagy mod: inactive; HMGR II inh: -5; Insulin prom up: -1.4; INS promoter inh: 33

How did O=C(CCCN1C(=O)c2ccccc2C1=O)Nc1nncs1 do in these assays?
Autophagy mod: inactive; HMGR II inh: -5; Insulin prom up: -1.5; INS promoter inh: -43

What do the screens show for `CCOC(=O)N1CCN(c2cc(NCCO)c([N+](=O)[O-])c3nonc23)CC1`?
Autophagy mod: inactive; HMGR II inh: 13*; Insulin prom up: -1.9; INS promoter inh: -22

How did CN(C)CCCNC(=O)c1cc2c3ccccc3n(C)c2s1 do in these assays?
Autophagy mod: active; HMGR II inh: -2; Insulin prom up: -0.32; INS promoter inh: 50

What do the screens show for `O=C(CNC(=O)C1COc2ccccc2O1)N/N=C/c1ccc(O)cc1O` (configuration not stated)?
Autophagy mod: inactive; HMGR II inh: -10; Insulin prom up: -1.1; INS promoter inh: -7

What do the screens show for `Cc1ccc(C(=O)N2CCN(S(=O)(=O)c3ccccc3[N+](=O)[O-])CC2)o1`?
Autophagy mod: inactive; HMGR II inh: -12; Insulin prom up: -0.15

Results for O=C(Nc1nc2ccc([N+](=O)[O-])cc2s1)C1CCCO1 (configuration not stated) ?
Autophagy mod: active; HMGR II inh: -5; Insulin prom up: 0.16

Results for O=C(C1c2ccccc2C(=O)N2CCc3ccccc3C12)N1CCN(Cc2ccccc2)CC1 (configuration not stated) ?
Autophagy mod: inactive; HMGR II inh: 49*; Insulin prom up: -0.06; INS promoter inh: 17

What do the screens show for `CCc1ccc(C(=O)COC(=O)C(CCSC)NC(=O)c2ccccc2)cc1` (configuration not stated)?
Autophagy mod: inactive; HMGR II inh: -3; Insulin prom up: 0.1; INS promoter inh: -17

How did CSc1nn2cc(CCN3CCOCC3)c(-c3ccc(F)cc3)nc2c1C#N do in these assays?
Autophagy mod: active; HMGR II inh: 4; Insulin prom up: 0.12; INS promoter inh: -156

How did COc1ccccc1N1CCN(C(=O)Nc2cccc(Cl)c2)CC1 do in these assays?
Autophagy mod: inactive; HMGR II inh: 3; Insulin prom up: -1.5; INS promoter inh: -17

Results for CCn1ccnc1CN1CCN(CC(C)C)C(CCO)C1 (configuration not stated) ?
Autophagy mod: inactive; HMGR II inh: -5; Insulin prom up: -0.49

What do the screens show for `CCCCNc1cc(C)nc(NCc2ccccc2)n1`?
Autophagy mod: active; HMGR II inh: 6; Insulin prom up: inconclusive

How did O=c1oc2ccccc2cc1-c1csc(Nc2nc3c(F)cccc3s2)n1 do in these assays?
Autophagy mod: active; HMGR II inh: -3; Insulin prom up: -0.61; INS promoter inh: -20

Results for CC1(C)CC(=O)C(CC2=C(O)CC(C)(C)CC2=O)C(=O)C1 ?
Autophagy mod: inactive; HMGR II inh: -4; Insulin prom up: 0.68; INS promoter inh: 48

What do the screens show for `COc1ccc(-c2nc(CN3CCCCC3c3cccnc3)c(C)o2)c(F)c1` (configuration not stated)?
Autophagy mod: inactive; HMGR II inh: 16*; Insulin prom up: -0.17

What do the screens show for `CCc1nc(CN2CCCC(C(=O)c3ccc4c5c(cccc35)CC4)C2)c(C)[nH]1` (configuration not stated)?
Autophagy mod: active; HMGR II inh: 1; Insulin prom up: -2.1; INS promoter inh: -14

Results for Cc1cccc2cc(C(c3nnnn3CC3CCCO3)N3CCCC4(CCCCC4)C3)c(=O)[nH]c12 (configuration not stated) ?
Autophagy mod: active; HMGR II inh: -8; Insulin prom up: -0.59

How did COc1cc(NC(=O)CN2C(=O)CN(C)C2=O)c(C)cc1[N+](=O)[O-] do in these assays?
Autophagy mod: inactive; HMGR II inh: -3; Insulin prom up: 0.8

How did O=C(NNc1nc(Nc2ccccc2)nc(N2CCOCC2)n1)Nc1ccc(Cl)cc1 do in these assays?
Autophagy mod: inactive; HMGR II inh: 3; Insulin prom up: 0.39; INS promoter inh: -76

Screens: PubChem BioAssay, several laboratories
